Experimental data reported in PubChem BioAssay (NCATS).
“And” between values parts separate entries of the source, which are not always exact repeats. Identical values can stand only once. Records with an inconclusive call do not appear. Where a call stands in place of a potency, no number is given. The source made the active and inactive calls. Unless noted, calls come from the whole dose curve; as a rule, active = well fitted curve in the direction sought with a large enough effect; inconclusive = small, poorly fitted or top-dose-only effect, or another doubt; inactive = no such curve, though single readings can be large; an effect the other way counts as inactive or inconclusive.

Key:
[1] = molecular target: Calcium and integrin-binding protein 1 (Homo sapiens) (UniProt Q99828); assay: Primary qHTS for Identification of Calcium Integrin Binding Protein 1 (CIB1) Competitor (AID 1508620);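 note: GST tagged CIB1 binding a fluorescein labelled alphaIIb integrin peptide tracer; top concentration of the series differs between compounds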
Method in brief: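 Fluorescence polarization competition: GST-tagged CIB1 (1 uM final) preincubated with compound 15 min at room temperature, then FITC-labelled alphaIIb peptide (100 nM final) added. After 15 min at room temperature, polarization read at Ex 480/Em 540.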

[2] = Primary qHTS for small molecule stabilizers of the endoplasmic reticulum resident proteome: Secreted ER Calcium Modulated Protein (SERCaMP) assay (AID 1508630)
Method in brief: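 GLuc-SERCaMP-expressing SH-SY5Y cells, pretreated 16 h with compound, are challenged with thapsigargin to empty ER calcium stores; after 4 h, coelenterazine is added directly to the medium and luminescence is imaged.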

[3] = molecular target: Cytochrome P450 2D6 (Homo sapiens) (UniProt P10635); assay: Cytochrome P450 family 2 subfamily D member 6 (CYP2D6) small molecule antagonists: luciferase biochemical (cell-free) qHTS assay (AID 1645840; active = well fitted curve in the direction sought with a large enough effect in the repeat runs; an effect the other way counts as inactive or inconclusive; note: nearly all actives have a fitted effect of over 55% in size; note: potency is the fitted concentration of half-maximal effect)
Method in brief: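 P450-Glo luminescent screen: recombinant CYP2D6 enzyme–proluciferin substrate mix preincubated with compound 10 min at room temperature, then NADPH regeneration added for 1 h at room temperature. Detection reagent added for 20 min; luciferin light read as relative luminescence units.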

[4] = molecular target: Cytochrome P450 2C9 (Homo sapiens) (UniProt P11712); assay: Cytochrome P450 family 2 subfamily C member 9 (CYP2C9) small molecule antagonists: luciferase biochemical (cell-free) qHTS assay (AID 1645842; active = well fitted curve in the direction sought with a large enough effect in the repeat runs; an effect the other way counts as inactive or inconclusive; note: nearly all actives have a fitted effect of over 55% in size; note: potency is the fitted concentration of half-maximal effect)
Method in brief: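 Luminescence, after 20 min with luciferin detection reagent, reflected CYP2C9 turnover during a 1 h NADPH-driven reaction at 37C. Enzyme-substrate mix contained 0.4% bovine serum albumin and was preincubated with compound 10 min at room temperature.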

[5] = Primary qHTS for inhibitors of nuclear receptor binding SET domain protein 2 (NSD2) in an isogenic RCH-ACV NSD2 p.E1099K mutant (9B) (AID 1645876); note: nearly all actives have a fitted effect of over 70% in size; note: potency is the fitted concentration of half-maximal effect
[6] = Primary qHTS for inhibitors of nuclear receptor binding SET domain protein 2 (NSD2) in an RCH-ACV wild type WT cells (2C) (AID 1645877); note: nearly all actives have a fitted effect of over 70% in size; note: potency is the fitted concentration of half-maximal effect

Chain of Calcium and integrin-binding protein 1 (Homo sapiens) (Q99828 whole entry, looked up): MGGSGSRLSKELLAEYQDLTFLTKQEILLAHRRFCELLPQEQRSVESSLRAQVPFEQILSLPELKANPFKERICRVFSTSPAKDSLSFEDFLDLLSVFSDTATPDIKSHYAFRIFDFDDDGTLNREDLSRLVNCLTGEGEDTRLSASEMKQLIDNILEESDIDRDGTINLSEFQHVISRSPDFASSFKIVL
Chain of Cytochrome P450 2C9 (Homo sapiens) (P11712 whole entry, looked up): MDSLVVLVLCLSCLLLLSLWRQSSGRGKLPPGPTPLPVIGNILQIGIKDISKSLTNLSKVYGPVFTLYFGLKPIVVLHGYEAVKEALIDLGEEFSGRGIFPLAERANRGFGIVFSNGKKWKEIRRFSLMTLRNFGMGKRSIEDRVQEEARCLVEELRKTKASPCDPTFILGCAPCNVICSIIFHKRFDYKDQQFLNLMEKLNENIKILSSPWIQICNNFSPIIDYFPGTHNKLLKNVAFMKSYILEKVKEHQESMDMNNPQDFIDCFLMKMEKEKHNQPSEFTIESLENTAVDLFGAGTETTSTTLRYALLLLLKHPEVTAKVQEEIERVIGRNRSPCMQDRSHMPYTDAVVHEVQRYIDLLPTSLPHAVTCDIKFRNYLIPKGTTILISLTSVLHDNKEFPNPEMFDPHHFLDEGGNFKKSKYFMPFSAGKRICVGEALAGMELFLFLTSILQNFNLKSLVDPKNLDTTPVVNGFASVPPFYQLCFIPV
Chain of Cytochrome P450 2D6 (Homo sapiens) (P10635 whole entry, looked up): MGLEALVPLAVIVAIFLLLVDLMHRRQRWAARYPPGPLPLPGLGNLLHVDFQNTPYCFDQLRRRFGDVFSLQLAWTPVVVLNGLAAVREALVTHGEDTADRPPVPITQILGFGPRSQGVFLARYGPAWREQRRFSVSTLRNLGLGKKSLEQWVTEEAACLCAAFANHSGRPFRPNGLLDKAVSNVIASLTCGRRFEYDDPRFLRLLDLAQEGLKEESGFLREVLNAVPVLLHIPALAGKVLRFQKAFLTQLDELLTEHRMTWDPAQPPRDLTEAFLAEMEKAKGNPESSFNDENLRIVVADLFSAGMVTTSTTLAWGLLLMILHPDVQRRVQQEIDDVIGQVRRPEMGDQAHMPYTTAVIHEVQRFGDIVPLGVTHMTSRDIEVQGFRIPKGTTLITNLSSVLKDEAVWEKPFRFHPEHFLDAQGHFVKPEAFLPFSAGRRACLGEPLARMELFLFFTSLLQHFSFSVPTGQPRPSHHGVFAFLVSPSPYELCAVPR

Row | SMILES | Potency [1] | Potency [2] | Potency [3] | Potency [4] | Potency [5] | Potency [6]
1 | Cc1nc(N)sc1-c1ccnc(Nc2ccc(N3CCOCC3)cc2)n1 | inactive | inactive | inactive | 6.01 µM (active) | 409 nM (active) and 590 nM (active) | 459 nM (active) and 468 nM (active)
2 | O=C(NC1CCOCC1)c1ccc(-c2cc(-c3cn[nH]c3-c3ccccn3)ccn2)cc1 | inactive | inactive | inactive | – | inactive | inactive
3 | CN[C@@H](C)C(=O)N[C@H]1CN(C(=O)CC(C)C)CC[C@H]2CC[C@@H](C(=O)NC(c3ccccc3)c3ccccc3)N2C1=O | inactive | inactive | inactive | inactive | inactive | inactive
4 | COc1ccc2c(Oc3ccc(NC(=O)c4c(C)n(CC(C)(C)O)n(-c5ccccc5)c4=O)cc3F)ccnc2c1 | inactive | inactive | inactive | 23.9 µM (active) | 11.5 µM (active) | 14.5 µM (active)
5 | CON=C(C(=O)N[C@@H]1C(=O)N2C(C(=O)OCOC(=O)C(C)(C)C)=C(C=Cc3scnc3C)CS[C@H]12)c1csc(N)n1 | inactive | inactive | – | 12 µM (active) | – | –
6 | CC(C)(Cc1ccc2ccccc2c1)NC[C@@H](O)COc1cccc(Cl)c1C#N | inactive | inactive | 0.379 µM (active) | 2.68 µM (active) | 4.68 µM (active) | 6.61 µM (active)
7 | C[C@H](NC(=O)c1sccc1OCc1ccc(Cl)cc1)c1ccccc1 | inactive | inactive | – | 0.952 µM (active) | – | –
